Rows were chosen to be rich in hits. Some 2.6% of all compounds tested hit in one or more screens of this group.
GLP-1R agonist: GLP-1 receptor (human) agonism | P43220 | HEK293 GLP-1R CRE-luciferase, luminescence, 4-6 h; cells express a hypersensitive GLP-1R form | Potency, µM (series often up to 45.6 µM), inactives show top-dose activation, actives largely listed as activators | 380,000 compounds, 0.007% hits; note: % of control where 0% means no effect
Target sequence (P43220 whole entry, looked up): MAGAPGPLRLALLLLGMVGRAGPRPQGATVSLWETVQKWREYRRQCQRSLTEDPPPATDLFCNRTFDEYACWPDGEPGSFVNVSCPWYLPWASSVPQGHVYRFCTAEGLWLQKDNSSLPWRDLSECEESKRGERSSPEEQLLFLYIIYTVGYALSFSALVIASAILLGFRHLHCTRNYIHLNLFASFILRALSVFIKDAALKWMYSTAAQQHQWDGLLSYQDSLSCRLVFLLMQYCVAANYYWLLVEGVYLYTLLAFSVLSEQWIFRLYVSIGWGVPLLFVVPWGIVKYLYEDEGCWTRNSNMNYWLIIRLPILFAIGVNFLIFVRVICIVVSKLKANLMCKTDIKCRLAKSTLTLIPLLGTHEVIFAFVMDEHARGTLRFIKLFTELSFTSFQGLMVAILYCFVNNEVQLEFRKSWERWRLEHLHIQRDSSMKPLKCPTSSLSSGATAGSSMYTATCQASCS
GLP1R inv ag: GLP-1 receptor (human) inverse agonism. P43220. HEK293 GLP-1R CRE-luciferase, luminescence, 24 h; GLP-1R form is constitutively active. Potency, µM (titrated, usually from 38.3 µM), for inactives: at the highest dose activity change, negative = inhibition, usual class: inhibitors. 410,000 compounds, 1.6% hits; note: % is set by controls: 0 for no effect and ±100 for the full control effect; nearly all actives have a fitted effect of over 55% in size
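HEK293 cells stably co-expressing constitutively active GLP-1R and a cAMP-responsive luciferase reporter were seeded in DMEM with 10% Nu serum, given compounds after 12 h, and incubated 24 h at 37 deg C. Luminescence was then read.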
HEK293 tox: cytotoxic in the GLP-1 receptor inverse agonist counter-screen; HEK293 cAMP-luciferase reporter cells, luminescence, 24 h; Potency, µM (doses to about 38.3 µM), without a hit: at the highest dose activity change, negative = inhibition, usual class: inhibitors; 410,000 compounds, 0.13% hits; AID 624418;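 note: loss of luciferase light is scored as toxicity; % is set by controls: 0 for no effect and ±100 for the full control effect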
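1536-well qHTS counterscreen of the MLSMR; 200 cells/uL, 12 h pre-incubation, 23 nL cpd, 24 h at 37 deg C 5% CO2, luciferase detection reagent, 12 min RT, luminescence. Inhibition = undesired.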
BRCA1 expr up: activators of BRCA1 expression. MCF7-BRCA1-FFLuc reporter, luminescence, 48 h; response scale: scaled: vehicle 0%, 10 µM genistein 100%. Potency, µM (titrated, usually from 46.1 µM), without a hit: top-dose activation, hits mostly activators. 380,000 compounds, 1.1% hits; note: nearly all actives have a fitted effect of over 80% in size
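Cells: MCF7-BRCA1-FFLuc, 2000/well. Exposure: 48 h, 37 °C, 5% CO2. Read: luminescence, 15 min post-substrate. Controls: genistein 10 microM (maximal activation), DMSO (neutral).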
Active calls of the source: *; u = inconclusive; x = no result given; [ ] = remark or other dose. Calls come from the whole dose curve; as a rule, active = well fitted curve in the direction sought with a large enough effect; inconclusive = small, poorly fitted or top-dose-only effect, or another doubt; inactive = no such curve, though single readings can be large; an effect the other way counts as inactive or inconclusive. Potency is the fitted concentration of half-maximal effect.

SMILES	GLP-1R agonist	GLP1R inv ag	HEK293 tox	BRCA1 expr up
Cc1cc(C)nc(Sc2nc(Nc3ccccc3)nc(Sc3nc(C)cc(C)n3)n2)n1	-4%	11%	u	-31%
CNc1cc(Cl)c2nonc2c1[N+](=O)[O-]	-11%	u	7.9µM*	-97%
[2H]c1c([2H])c([2H])c(-c2nc(N3CCCCCC3)sc2C(=O)c2ccccc2)c([2H])c1[2H]	-1%	2µM*	15%	-60%
COc1cc(C2c3cc4c(cc3OC(C)(N3CCCC3)C2C)OCO4)cc(OC)c1OC (centres undefined)	-3%	u	u	-78%
CC(C)c1cc(C(=O)OCC(=O)NC(=O)NCc2ccco2)c(O)c(C(C)C)c1	5%	3.5µM*	u	-86%
CC(C)(C)NC(=O)N1c2ccccc2Sc2ccccc21	15%	u	-15%	-7%
CN(C(=O)Oc1ccc(Cl)c2cccnc12)c1ccccc1	-5%	0%	-2%	-7%
CCN1CCN(Cc2ccc(NC(=O)c3ccc(C)c(NC(=O)C(=O)c4c[nH]c5ccccc45)c3)cc2C(F)(F)F)CC1	-7%	5.6µM*	u	-79%
O=C(CN1CCCC1)Nc1ccc(NC(=O)Nc2ccccc2)cc1	-10%	u	-9%	2.8µM*
CCOC(=O)C1(c2ccccc2)CCN(CCC(=O)Nc2ccc(C(=O)OC)cc2)CC1	9%	u	-11%	-4%
COC(=O)C1=C(C)N(Cc2ccccc2)C(=NCc2cccc(C(F)(F)F)c2)N[C@H]1c1cccc(F)c1	-21%	u	22µM*	-69%
CCCN1CCc2c(sc(NC(=O)Cc3ccc(F)cc3)c2C(N)=O)C1	1%	-14%	35%	3%
Nc1ccc2c(c1)oc1ccccc12	3%	20%	-19%	7.1µM*
CCN(CCCl)c1cc(CN(C)C)cc(NC(=O)c2ccc(C(=O)Nc3cc(CN(C)C)cc(N(CC)CCCl)c3)cc2)c1	-9%	u	2.8µM*	-89%
CC(=O)c1ccccc1OCC(O)CN1CCN(CCN2C(=O)c3cccc4cccc(c34)C2=O)CC1 (centres undefined)	-1%	u	11µM*	-20%
Cc1ccc(OCC(=O)N2CCN(C3CCC(c4ccccc4)CC3)CC2)cc1 (centres undefined)	9%	11µM*	0%	-18%
Oc1ccc2c3c1OC1C(O)C=CC4[C@@H](C2)NCC[C@]314 (some centres undefined)	-2%[96 µM]	x	x	x
Cc1ccc(-c2nnc(N3CCN(c4ccccn4)CC3)c3ccccc23)cc1	1%	8.9µM*	11µM*	-95%
Cc1cccc(Nc2cc(C)c3c(O)cccc3n2)c1C	9%	u	u	26%
Cc1c(CN2CCC(CO)(Cc3cccc(C(F)(F)F)c3)CC2)c2ccccc2n1C	-26%	4%	u	-93%
C[C@H](CO)N1C[C@H](C)[C@@H](CN(C)S(=O)(=O)c2cccs2)Oc2ccc(NC(=O)Nc3ccc(C(F)(F)F)cc3)cc2C1=O	-1%	8.9µM*	u	-28%
CCN[C@@H](C)Cc1ccccc1	-4%[110 µM]	x	x	x
Cc1ccc2nc(Cl)c3nnnn3c2c1	-4%	-13%	u	-106%
COc1ccc(NC(=O)CCOc2cc(C)ccc2C)cc1S(=O)(=O)N1CCCCC1	-1%	u	7%	-54%
O=C(OC1C2CCC1C1CN(CCc3ccccc3)CC12)c1ccccc1 (centres undefined)	0%	u	u	-57%
COc1ccc2[nH]c(C)c(CCNCc3cn(C)c4ccccc34)c2c1	-4%	2.8µM*	u	-87%
Cc1nn(Cc2ccccc2)c(C)c1C(=O)OCC(=O)NCc1ccco1	0%	1%	-11%	3%
CC(C)(C)c1ccc(C(=O)C2CCCN(C3CCC3)C2)cc1 (centres undefined)	26%	10µM*	-9%	-1%
CCCCCNC(=O)C(c1ccncc1)n1c(=O)c(-c2cc3ccccc3[nH]2)nc2ccccc21 (centres undefined)	x	-4%	236%	x
CCOc1cc(/C=C2\SC(=S)N(NC(=O)c3cccnc3)C2=O)ccc1O	2%	4%	11µM*	-12%

Source: PubChem BioAssay (National Center for Advancing Translational Sciences (NCATS))
